Compound activity: PubChem, several laboratories
Sampled rows, rich in hits. Any-hit rate of the full collection: about 4.6%.
tim10-1 inh: inhibits growth of tim10-1 mutant yeast; S. cerevisiae tim10-1 ts strain growth, BacTiter-Glo, 24 h; inhibition, % at 20 µM; actives 2.2% (n = 330,000);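 active means inhibition of at least 40%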;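 further: mutant grown at 25 °C; 0% = DMSO wells with yeast and 100% = wells holding no yeast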
PfHsp90 yeast 2: inhibits growth of yeast expressing Plasmodium falciparum Hsp90; actives 0.32% (n = 310,000); inhibition, % at 9.4 µM; AID 504621; S. cerevisiae expressing PfHsp90, BacTiter-Glo ATP, 48 h; yeast lacking PDR1 and PDR3 efflux regulators;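 active means every replicate shows inhibition above about 80%, whatever the replicate mean, limit read from the data; inconclusive means mean inhibition reaches the set limit but some replicate falls short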;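 further: 0% = DMSO neutral controls and 100% = 20 µM radicicol positive controls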
V-ATPase pH: yeast V-ATPase proton transport regulation by pHLuorin. AID 504577. response, % at 10 µM. S. cerevisiae, pHLuorin cytosolic pH fluorescence. actives 0.37% (n = 350,000); in the data active means response mostly above about 7.3%, no sharp cut-off; inactive means mostly below about 5.4%; further: actives read high
tim23-1 inh: growth inhibitors of tim23-1 mutant yeast. S. cerevisiae tim23-1 growth, BacTiter-Glo luminescence, 24 h. inhibition, % at 20 µM. actives 1.3% (n = 330,000);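 active means growth inhibition of the mutant yeast at or above 50%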;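 further: temperature-sensitive mutant grown at 25 °C; plate controls were DMSO-treated mutant yeast for no effect and medium wells lacking yeast for full effect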
SKKanGAS inh: inhibitors of SKKanGAS S. pyogenes growth in kanamycin (SK-promoter or general growth effect). actives 1.3% (n = 300,000). BacTiter-Glo, 6 h. inhibition, % at 7.5 µM;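 active means mean replicate score, as percent of positive control median, at least 50; inconclusive means mean below 50 but one replicate at or above 50; inactive means mean and every replicate below 50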;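 further: strain carries kanamycin resistance gene driven by streptokinase promoter and grows in 40 µg/ml kanamycin; loss of luminescence reflects streptokinase promoter inhibition or plain growth inhibition; 0% = median of DMSO wells and 100% = positive control at its reference dose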
TIM10 inh: TIM10 yeast growth inhibition | S. cerevisiae TIM10 strain growth, BacTiter-Glo luminescence, 24 h | inhibition, % at 10 µM | actives 1.4% (n = 330,000) | AID 463195;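 active means inhibition of 40% or more at the single tested concentration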;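 further: wild-type TIM10 isogenic control strain grown at permissive 25 °C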
* = called active by the depositor; ? = inconclusive; / = not tested or not shown.

SMILES	tim10-1 inh	PfHsp90 yeast 2	V-ATPase pH	tim23-1 inh	SKKanGAS inh	TIM10 inh
COc1ccc2c(c1)[C@H]1[C@H](CO2)[C@H](c2ccccc2)[C@]2(C)C(=O)Nc3ccc(F)cc3C(=O)N12	17	-12	5	27	/	13
COc1cc(C(=O)Oc2cc(N)n(S(=O)(=O)c3ccccc3)n2)cc(OC)c1OC	25	-18	3	35	-1	20
COc1ccc(NC(=O)c2cc(-c3ccc(C)c(C)c3O)n[nH]2)cc1Cl	-2	17	-2	25	57*	19
Cc1ccc(O)c(C(=O)CC(=O)c2ccc(Cl)cc2)c1	/	-40	-3	/	96*	/
COc1cccc(COC(=O)c2sc3nc4n(c(=O)c3c2C)CCC4)c1OC	1	-13	-1	19	93*	-1
C=C(C)COc1ccc(-c2[nH]ncc2-c2ccc(OC)cc2)c(O)c1	1	22	-4	29	75*	1
COc1cc(C(C(=O)NC2CCCC2)N(CCO)C(=O)Cn2nnc(-c3ccc(C)o3)n2)ccc1O (stereo not drawn)	-2	5	3	19	25	-9
O=C(N/N=C/c1c[nH]c2ccccc12)c1ccn(Cc2ccc(Cl)cc2Cl)n1	14	-30	-2	14	55*	12
O=C(CCCN1CCN(c2ccccc2)CC1)c1ccc(F)cc1	/	/	1	/	/	/
O=C(NCC1CCCO1)c1cc([N+](=O)[O-])ccc1N1CCC(Cc2ccccc2)CC1 (stereo not drawn)	-11	97*	0	15	/	9
CC(NC(=O)Nc1nnc(C(F)(F)F)s1)(C(F)(F)F)C(F)(F)F	22	10	4	21	84*	15
COc1ccc(C#Cc2ccc3c(c2)c(=O)c2ccccc2n3C)cc1	24	-22	1	11	91*	16
Cc1nn(Cc2ccccc2)c2c1C(c1cccnc1)C(C#N)=C(N)O2 (stereo not drawn)	19	2	-1	33	-1	18
COc1ccc2ncc(S(=O)(=O)c3ccccc3)c(N3CCN(c4ccccc4)CC3)c2c1	5	-10	-2	-4	67*	25
COc1cccc(C(=O)NNC(=O)Cc2ccc([N+](=O)[O-])cc2)c1	-9	19	-2	5	9	4
CS(=O)(=O)c1ccccc1-c1nnc(NC(=O)c2ccc3ncsc3c2)o1	-7	-30	-5	7	12	-8
CC(C)C(=O)NC(c1cccs1)c1cc([N+](=O)[O-])c2cccnc2c1O (stereo not drawn)	13	-90	0	25	77*	18
Cc1nn(C)cc1S(=O)(=O)Nc1ccccc1Br	10	10	3	4	-2	7
O=C(c1cnn(C(=O)CN2CCCC2=O)c1)c1ccccc1O	0	-12	4	30	/	0
Cc1ccc(N=Nc2ccc(O)c3ncccc23)cc1	/	-42	3	/	109*	/
CCOC(=O)C(CN1CCCC1)c1ccccc1 (stereo not drawn)	-3	11	3	-5	0	-6
COC(=O)c1cc(OC)nc2ccc(Br)cc12	8	1	2	-5	-8	-19
c1ccc(-c2nc(N3CCCCCC3)c3ccccc3n2)nc1	0	/	-2	-22	109*	24
O=C1NC(CCO)C(=O)NC1CCO (stereo not drawn)	/	/	-4	/	/	/
COc1ccc(/C=N/NC(=O)Cc2csc(Nc3cccc(C(F)(F)F)c3)n2)cc1C	18	-14	5	14	77*	9
SMILES	tim10-1 inh	PfHsp90 yeast 2	V-ATPase pH	tim23-1 inh	SKKanGAS inh	TIM10 inh
C[C@H](NC(=O)c1nc[nH]c1C(=O)N[C@@H](Cc1ccccc1)C(=O)OC(C)(C)C)C(=O)OC(C)(C)C	20	-20	3	19	7	7
Oc1nc(Nc2ccccc2)sc1/C=C1\C=Nc2ccccc21	-46	7	-3	17	54*	-9
CCOc1cc(/C=C2\N=C(SCC)SC2=O)cc([N+](=O)[O-])c1OC(C)=O	32	-20	1	6	17	17
CN(CC(=O)Nc1ccc(OC(F)(F)F)cc1)C(=O)/C=C/c1cc2c(cc1[N+](=O)[O-])OCO2	-26	16	-1	9	/	-4
Cc1cc(C)c(C)c(S(=O)(=O)N2CCC(C(=O)NNC(=O)c3ccccc3O)CC2)c1C	10	-7	4	19	61*	-8
O=C1CC2(CCN(C(=O)c3ccc(F)cc3)CC2)Oc2ccccc21	-13	4	2	5	0	10
Cc1c(C(=O)Nc2ccc(Oc3ccccc3)cc2)sc2nc3n(c(=O)c12)CCC3	20	-10	1	9	56*	9
Nc1nc(Nc2ccccc2)nc(NC2CCCCC2)c1[N+](=O)[O-]	9	-24	-1	39	79*	13
COc1ccc(CNC(=O)Cc2cccs2)cc1	-20	-14	-2	-3	-3	-10
Cc1cc(Cl)c2oc(C(=O)N3CCOCC3)c(C)c2c1	/	/	-2	/	/	/
CC1CC(C)CN(c2ncc3c(n2)CC(c2ccccc2Cl)CC3=O)C1 (stereo not drawn)	32	-4	2	27	63*	24
CNC1=C(N(C(C)=O)c2ccc(Br)cc2)C(=O)c2ccccc2C1=O	/	8	-1	/	57*	/
COc1ccccc1OCc1nc2ccccc2n1C	21	-8	5	16	-5	-1
CN(CCNC(=O)C1CCN(c2ncnc3c2nc2n3CCCCC2)CC1)Cc1ccccc1	-1	-5	-6	-14	5	-14
C[C@H]1[C@H](C)CC[C@]2(C(=O)O)CC[C@]3(C)C(=CC[C@@H]4[C@@]5(C)C[C@@H](O)[C@H](O)C(C)(C)[C@@H]5CC[C@]43C)[C@H]12	-1	-9	9	1	103*	6
COCCOC(=O)c1c(C)nc(SCC(=O)Nc2cccc3ccccc23)c(C#N)c1-c1ccco1	33	1	-2	17	50*	9
COc1ccc(OC)c(N/C(C)=C/C(=O)c2ccccc2)c1	10	23	2	19	2	13
CCc1nc(SCc2ccc(OCC(C)C)cc2)n[nH]1	21	-35	1	41	12	14
COc1ccc(C2/C=C\CN(C(=O)c3ccccc3)CC(=O)N2Cc2ccc(F)cc2)cc1 (stereo not drawn)	15	11	4	24	68*	6
CC1CCCN(C(=O)c2ccc(-c3ccccc3Cl)o2)C1 (stereo not drawn)	33	0	-6	29	12	-8
O=C1C=CC(=O)N1c1ccc2c(c1)Cc1cc(F)ccc1-2	/	116*	17*	/	/	/
